Measurements published in PubChem BioAssay AID1461 (National Center for Advancing Translational Sciences (NCATS), 2008).
Screen size: about 220,000 compounds; about 2,300 (1%) were called active. About 6% were inconclusive and are not listed. What follows is part of a selection rich in actives, with near analogues and random picks from the rest. A call without a number means that no potency is given here. Unmarked numbers belong to inactive results. The call rests on the fitted dose curve; in most records, active means well fitted inhibition curve with a large enough effect; inconclusive means small, poorly fitted or top-dose-only effect, or effect the other way; inactive means no such curve, though single readings can be large or run the other way.

Target: Neuropeptide S receptor (Homo sapiens) (UniProt Q6W5P4)
Assay: qHTS Assay for Antagonists of the Neuropeptide S Receptor: cAMP Signal Transduction; further: nearly all actives have a fitted effect of over 50% in size
Settings: CHO-NPSR cells, cAMP TR-FRET, antagonist mode; series mostly up to 38.3 µM
Excerpt: NIH Chemical Genomics Center [NCGC] NIH Molecular Libraries Probe Production centers Network [MLPCN] MLPCN Grant: X01-DA026210-01 Assay Submitter (PI): Heilig, Markus Alexander NCGC Assay Overview: Neuropeptide S receptor (NPSR), previously known as GPR154, is a recently de-orphanized G protein coupled receptor. Its endogenous ligand is the 20 amino acids peptide Neuropeptide S (NPS). […] NPS and its receptor are found in various tissues. Specifically they are highly expressed in brain areas that have been implicated in modulation of arousal, stress and anxiety. Central administration of NPS in mice produces an unusual profile of activity by inducing wakefulness and arousal, while at the same time suppressing anxiety. Therefore, NPSR may represent a novel drug target for the treatment of sleep and anxiety disorders. To identify NPSR antagonists, we developed a cell-based cAMP assay. NPS can stimulate the production of cAMP in Chinese hamster ovary cells stably expressing NPS receptor. This change in intracellular cAMP level can be detected by a homogeneous LANCE cAMP assay based on the TR-FRET (time resolved fluorescence resonance energy transfer) between a europium-labeled cAMP tracer complex and a cAMP-specific antibody labeled with Alexa Fluor 647. The europium-labeled cAMP tracer complex is formed by the tight interaction between Biotin-cAMP (b-cAMP) and streptavidin labeled with Europium-W8044 chelate (Eu-SA). Light pulse at 320 nm excites the europium of the cAMP tracer and the energy emitted is transferred to the Alexa molecule bound to the cAMP antibody, generating a TR-FRET signal at 665 nm. Residual energy from the europium will produce a light at 620 nm. The native unlabeled cAMP from cell lysates competes with the europium-cAMP tracer for antibody binding and reversely reduces the emission signal of Alexa by interrupting FRET between the two labeled molecules. Both emission signals from the FRET donor (620 nm) and the acceptor (665 nm) can be detected by a plate reader in the TRF mode. Expression of result in fluorescence ratio (665 nm/620 nm) helps to normalize differences due to cell density and reagent dispensing. This assay was successfully optimized to a 1536-well plate format.
NCGC Assay Protocol Summary: A Chinese hamster ovary (CHO) cell line stably expressing the NPS receptor (CHO-NPSR) was obtained from Dr. Heilig lab at NIAAA and maintained in F-12 Kaighn's media (Invitrogen, Carlsbad, CA, 21127) supplemented with 10 % FBS, 100 units/ml penicillin, 100 ug/ml streptomycin and 250 ug/ml geneticin at 37C, 5% CO2 in a humidified atmosphere. Before the assay, aliquots of cells were frozen and stored at -135C. The assay was performed in 1536-well format. Data are reported for both the ratio of the two emission wavelengths, and also for the component 'donor' channel, Em2=620. Data were normalized to the controls for basal activity (DMSO only) and 100% inhibition (No NPS control). IC50 values were determined from concentration-response data modeled with the standard Hill equation. NPS 1536-well assay protocol: (1) Fresh or frozen CHO-NPSR cells were suspended in F-12 Kaighn's media supplemented with 10 % FBS, 100 units/ml penicillin and 100 ug/ml streptomycin. Cells were plated at 4 ul/well (1200 cells) to white, tissue culture treated 1536-well plates, and then cultured at 37C, 5 % CO2 for 16 to 30 hours. (2) Add 23 nl/well of compound in DMSO solution. The final titration for each compound was between 0.6 nM and 46 uM. (3) Add 1 ul of stimulation reagent (1X HBSS buffer, 5 mM HEPES, 0.1% BSA, 500 uM RO-201724 (Sigma-Aldrich, B8279), 1.5% Alexa 647-labeled anti-cAMP antibody (from Perkin Elmer), 100 nM NPS) (4) Incubation at 37C, 5 % CO2 for 60 min. (5) Add 1 ul/well detection reagent. Detection reagent was prepared by adding biotin labeled cAMP (4%), streptavidin labeled with Europium-W8044 chelate (1.33%) and TritonX-100 (1%) to detection buffer. […]
Potency means the concentration at half of the fitted maximal effect.

Chain of Neuropeptide S receptor (Homo sapiens) (Q6W5P4 whole entry, looked up): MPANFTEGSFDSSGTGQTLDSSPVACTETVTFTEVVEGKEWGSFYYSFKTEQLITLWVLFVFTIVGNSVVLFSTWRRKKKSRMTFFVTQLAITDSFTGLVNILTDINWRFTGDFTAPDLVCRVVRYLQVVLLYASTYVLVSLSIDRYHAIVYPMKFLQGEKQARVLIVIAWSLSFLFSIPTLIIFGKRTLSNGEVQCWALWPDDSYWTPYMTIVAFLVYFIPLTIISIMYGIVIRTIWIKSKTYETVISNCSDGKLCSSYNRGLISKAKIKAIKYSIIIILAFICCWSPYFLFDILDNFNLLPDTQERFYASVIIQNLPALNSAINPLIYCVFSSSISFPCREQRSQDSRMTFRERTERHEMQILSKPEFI

Row | Structure (SMILES) | Potency | activity change, negative = inhibition
1 | COc1ccc(/C(O)=C2\C(=O)C(=O)N(Cc3ccco3)C2c2ccc(OC)cc2OC)cc1 (stereo unspecified) | inactive | 
2 | O=C(Nc1ccc2c(c1)OCCO2)c1ccoc1 | inactive | 
3 | NC(=O)N/N=C\c1cccs1 | inactive | 
4 | COc1cc(/C=C2/C(=O)NN(c3ccc(F)cc3)C2=O)cc([N+](=O)[O-])c1O | inactive | 
5 | CCCCCCCCCCCCC(NC(C)=O)(C(=O)OCC)C(=O)OCC | inactive | 
6 | Cc1cccc2cc(CN(Cc3nnnn3Cc3ccccc3)C3CCCC3)c(=O)[nH]c12 | inactive | 
7 | Cn1c(CO)cnc1SCc1ccccc1 | inactive | 
8 | Nc1scc[n+]1Cc1cccc2cccnc12 | inactive | 
9 | NC(=S)Nc1c(Cl)cccc1Cl |  | 7.17% [at 7.67 µM]
10 | O=C(O)c1cccnc1Sc1ncnc2sc3c(c12)CCC3 | inactive | 
11 | CCC(C)NC(=O)c1c(N)n(/N=C/c2cccs2)c2nc3ccccc3nc12 (stereo unspecified) | inactive | 
12 | COCCn1c(CN(Cc2ccccc2)Cc2ccccc2)nc2c1c(=O)n(C)c(=O)n2C | inactive | 
13 | Cc1cc(-c2nc(C)c(-c3nnc(SCC(=O)Nc4ccccc4)n3C)s2)no1 | inactive | 
14 | Cn1c(S(=O)(=O)O)nc2ccccc21 | inactive | 
15 | COC(=O)c1cc(C(=O)OCC(=O)Nc2cc(C)on2)cc([N+](=O)[O-])c1 | inactive | 
16 | C/C=C(\C)C(=O)N1CC2(CC(c3cccc(NC(=O)CCCCC)c3)=NO2)C[C@@H]1C(N)=O (stereo partly specified) | inactive | 
17 | O=C(NNC(=S)NC1CC2CCC1C2)c1ccc(Cl)cc1 (stereo unspecified) | inactive | 
18 | Nc1nc(NC(=O)/C=C/c2ccc(F)cc2)nn1-c1ccccc1 | inactive | 
19 | CC1=NNC(=O)C1CCC(=O)N/N=C(\C)c1ccc(Cl)cc1 (stereo unspecified) | inactive | 
20 | O=C(/C=C/c1ccccc1[N+](=O)[O-])OC1CCCCC1=O (stereo unspecified) | inactive | 
21 | Nc1nc(SC23CC4CC(CC(C4)C2)C3)ns1 | inactive | 
22 | CCC(=O)/C(=C(/O)c1ccccc1)c1nc2ccccc2[nH]1 | inactive | 
23 | Cc1cc(-c2n[nH]c(=S)n2/N=C/C(Br)=C/c2ccccc2)n[nH]1 | 3.98 µM (active) | 
24 | Cc1cc(C)c2c3c(sc2n1)C(c1ccccc1)C(C#N)=C(N)O3 (stereo unspecified) | 10 µM (active) | 
25 | CC(=O)Nc1ccc(CC#N)cc1 | inactive | 
26 | O=C(O)C1CCN(c2ccc([N+](=O)[O-])cc2[N+](=O)[O-])CC1 | inactive | 

Row | Structure (SMILES) | Potency | activity change, negative = inhibition
27 | Cc1ccccc1OCC(=O)Nc1ccc(N2CCN(C(=O)C(C)C)CC2)c(Cl)c1 | 12.6 µM (active) | 
28 | Nc1ccc(N=Nc2ccccc2Cl)c(N)n1 | inactive | 
29 | O=C(Nc1ccc(Cl)cc1)/C(=C1\CCCN1)[N+](=O)[O-] | inactive | 
30 | CC(=O)O[C@]1(C(C)=O)CC[C@H]2[C@@H]3C=C(C)C4=CC(=O)CC[C@]4(C)[C@H]3CC[C@@]21C | 3.98 µM (active) | 
31 | COc1cc(/C=N/O)ccc1OCc1ccc([N+](=O)[O-])cc1 | inactive | 
32 | COc1cc(NC(=O)COc2ccccc2Cl)ccc1NC(=O)C(C)C | inactive | 
33 | N#CC1=C(N)Oc2c(sc3ccccc23)C1c1ccco1 (stereo unspecified) |  | -7.26% [at 7.67 µM]
34 | CC(NCc1ccccc1OC1CCCC1)c1ccccc1 (stereo unspecified) | inactive | 
35 | O=C(Nc1ccc(Sc2ccc(Br)cc2)cc1)c1ccco1 | inactive | 
36 | C=CCn1c(N)c(C(=O)OCC(C)C)c2nc3ccccc3nc21 | inactive | 
37 | Cn1c(SCC(=O)c2ccc(F)cc2)nnc1-c1ccccn1 | inactive | 
38 | COc1ccc(CCNC(=O)C(=O)NCC2CCNCC2)cc1OC | inactive | 
39 | O=C(Cn1cnc2ccccc2c1=O)Nc1cccc(S(=O)(=O)N2CCCCC2)c1 | inactive | 
40 | Cc1ccc(C(O)P(=O)(OC(C)C)c2ccc(N(C)C)cc2)cc1 (stereo unspecified) | inactive | 
41 | O=C(NNC(=O)c1csc(-c2cccnc2)n1)Nc1ccc(Cl)cc1 | inactive | 
42 | CN(c1ccccn1)c1ncnc2[nH]ncc12 | inactive | 
43 | COc1ccc(CCNC(=O)C(Sc2ccccn2)c2ccccc2)cc1OC (stereo unspecified) | inactive | 
44 | O=C(NCc1cccs1)c1cc(-c2ccccn2)nc2ccc(Br)cc12 | 10 µM (active) | 
45 | COc1ccc(NC(=O)/C(Cl)=C(/Cl)S(=O)Cc2ccc(C)cc2)cn1 (stereo unspecified) | 1 µM (active) | 
46 | COc1ccc(NC(=O)CCN2C(=O)/C(=C/c3ccc4c(c3)OCO4)SC2=S)cc1 | inactive | 
47 | O=C(CC(O)(C(F)(F)F)C(F)(F)F)Nc1ccc(Cl)c(Cl)c1 | 6.31 µM (active) | 
48 | O=C(Nc1ccccc1Cl)/C(Cl)=C(\Cl)S(=O)c1ccccc1 (stereo unspecified) | 7.94 µM (active) | 
49 | O=c1c2ccccc2c(-c2ccccc2)nn1Cc1ccccc1 | inactive | 
50 | Cc1ccc(S(=O)(=O)N2CC(=O)Nc3ccccc32)cc1C |  | 6.63% [at 46.1 µM]
51 | COc1ccc(C(=O)Cc2cnn(-c3ccccc3)c2)c(O)c1 |  | -8.11% [at 46.1 µM]
